Screening data deposited in PubChem BioAssay by several laboratories.
The list is not random: actives were taken first. Their share in the collection is about 2.1%.
Efa HMGR inh: blocks class II HMG-CoA reductase of Enterococcus faecalis; purified E. faecalis HMGR, NADPH absorbance 340 nm kinetic; inhibition, % at 10 µM; 190,000 tested, 0.41% active; AID 1066;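 active means inhibition above a set limit, the median over all tested compounds plus 3 SD, cut at about 9.5% in these data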;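 further: enzyme runs in reverse so mevalonate oxidation gives rising NADPH absorbance; 0% = complete reaction with DMSO and 100% = background rate lacking mevalonate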
EP2 mod: modulators of human EP2 prostaglandin E2 receptor. induction, % at 25 µM. EP2-expressing cells, cAMP HTRF FRET, PGE2 co-stimulation. 260,000 tested, 0.83% active. P43116;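 active means compounds whose cAMP rise, as percent of the full-agonist control response, exceeds 60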;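 further: rat C6 glioma line stably carrying human EP2 under a CMV promoter; the protocol text gives 20 µM as final concentration; 100% = response of wells given 1 µM PGE2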
Target sequence (P43116 whole entry, looked up): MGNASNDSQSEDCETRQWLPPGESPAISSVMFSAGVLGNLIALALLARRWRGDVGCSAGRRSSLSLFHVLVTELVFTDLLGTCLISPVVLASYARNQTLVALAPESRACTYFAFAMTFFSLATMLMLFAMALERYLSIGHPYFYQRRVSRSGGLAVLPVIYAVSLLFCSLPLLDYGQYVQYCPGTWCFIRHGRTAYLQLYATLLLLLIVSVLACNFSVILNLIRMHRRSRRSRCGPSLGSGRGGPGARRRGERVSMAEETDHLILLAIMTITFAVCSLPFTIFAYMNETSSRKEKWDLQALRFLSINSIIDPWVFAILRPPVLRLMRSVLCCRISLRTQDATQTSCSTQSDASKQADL
PGE2 EP2 inh: EP2 receptor (human) inhibition; C6 glioma cells expressing human EP2, cAMP TR-FRET; cells stimulated with saturating PGE2; AID 1422; inhibition, % at 25 µM; 260,000 tested, 0.52% active; P43116;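 active means percent inhibition above 40 after rounding to a whole number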;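 further: rat C6 glioma host cells with rolipram phosphodiesterase inhibitor present; the protocol text gives 20 µM as final concentration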
Avidin bead fluor: avidin bead compound fluorescence profile | AID 1775 | 220,000 tested, 0.38% active | Avidin beads, compound fluorescence 488/530 nm, flow cytometry; active compounds read high | fluorescence (KMESF) at 10 µM; in the data active means fluorescence above about 47
GSH bead fluor: GSH bead compound fluorescence profile; GSH beads flow cytometry, compound fluorescence 488/530 nm; active compounds read high; fluorescence (KMESF) at 10 µM; 190,000 tested, 0.25% active; AID 1776; in the data active means fluorescence above about 89;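 further: glutathione beads carrying GST-tagged Bcl family fusion proteins plus one bare bead set; values are compound well signal with DMSO vehicle wells as background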
EP2 confirm: human EP2 receptor cAMP induction, negative in counter-screens; shares compounds with EP2 mod; AID 1080; C6 glioma EP2 cells, cAMP HTRF induction; plus low (about EC15) PGE2 agonist; calls only at 20 µM (by protocol); 1,300 tested, 47% active;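 active means cAMP induction above 50% in the main assay while under 30% in all four parallel counter assays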;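 further: rat C6 glioma cells stably expressing human EP2 receptor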
* = called active by the depositor.

`CS(=O)(=O)N(Cc1ccccc1)c1ccccc1C(=O)Nc1ccccc1C(=O)NCc1ccco1` gave Efa HMGR inh 1.6, EP2 mod 87.9*, PGE2 EP2 inh 8.2, Avidin bead fluor 12, GSH bead fluor 13 and EP2 confirm active.
`Nc1c(C(=O)NCc2ccccc2)c2nc3ccccc3nc2n1CCCN1CCOCC1` gave Efa HMGR inh -0.4, EP2 mod 77.3*, PGE2 EP2 inh 4.2, Avidin bead fluor 5, GSH bead fluor 18 and EP2 confirm inactive.
`Cc1onc(-c2ccccc2)c1C(=O)N(Cc1ccco1)Cc1cccs1` gave Efa HMGR inh -4.2, EP2 mod 97.9*, PGE2 EP2 inh 8.8, Avidin bead fluor 12, GSH bead fluor 25 and EP2 confirm active.
For CSc1nc(Sc2ccccc2)c2ccccc2n1 the results were Efa HMGR inh -2.0, EP2 mod 78.8*, PGE2 EP2 inh 13.7, Avidin bead fluor 5, GSH bead fluor 25 and EP2 confirm inactive.
`COCCCN(C(=O)c1ccco1)c1nc(-c2cc(OC)ccc2OC)cs1` gave Efa HMGR inh -5.7, EP2 mod 74.9*, PGE2 EP2 inh 4.5, Avidin bead fluor 5, GSH bead fluor 23 and EP2 confirm active.
`Cc1cc(-c2ccccc2)nc(N(C)NC(=O)c2c(F)cccc2F)c1S(C)(=O)=O` gave Efa HMGR inh -1.3, EP2 mod 29.0, PGE2 EP2 inh 9.3, Avidin bead fluor 10 and GSH bead fluor 27.
For O=C(O)c1ccc(-c2ccccc2Cl)o1 the results were Efa HMGR inh -3.8, EP2 mod 69.4*, PGE2 EP2 inh 9.8, Avidin bead fluor 46, GSH bead fluor 16 and EP2 confirm inactive.
Screening Nc1nc(SCc2ccccc2)ns1 returned Efa HMGR inh 1.6, EP2 mod 19.8, PGE2 EP2 inh 12.0, Avidin bead fluor 13 and GSH bead fluor 31.
Screening COC(=O)CC1=C(C(=O)OC)C(c2cccc(Cl)c2)C(C#N)=C(N)O1 (stereo unspecified) returned EP2 mod -1.6 and PGE2 EP2 inh 7.4.
For COc1ccc(C2N=C(N)N=C(N)N2c2ccc(C)cc2)cc1 (stereo unspecified) the results were Efa HMGR inh 2.4, EP2 mod 6.1, PGE2 EP2 inh -6.4, Avidin bead fluor 11 and GSH bead fluor 25.
`COc1ccc(-c2c(C(C)=O)c(C)nc3sc4c(c23)NC(c2ccccc2)NC4=O)cc1` (stereo unspecified) gave Efa HMGR inh 3.3, EP2 mod 70.2*, PGE2 EP2 inh 9.9, Avidin bead fluor 11, GSH bead fluor 11 and EP2 confirm inactive.
Cc1nnc(SCC(=O)N2CCCC2)n1Cc1ccccc1 was read as EP2 mod -44.5 and PGE2 EP2 inh 4.5.
For CCCCCn1c(N2CCN(c3cccc(Cl)c3)CC2)nc2c1c(=O)[nH]c(=O)n2C the results were Efa HMGR inh -6.9, EP2 mod 57.5, PGE2 EP2 inh 11.0, Avidin bead fluor 10 and GSH bead fluor 23.
For CSc1nc(-c2ccc(Cl)cc2)nn1S(=O)(=O)c1ccccc1 the results were Efa HMGR inh 4.0, EP2 mod 85.0*, PGE2 EP2 inh 13.1, Avidin bead fluor 6, GSH bead fluor 22 and EP2 confirm active.
`Cn1c(=O)c2c(SCc3ccccn3)nc(C3CC3)nc2n(C)c1=O` gave Efa HMGR inh -7.3, EP2 mod 26.8, PGE2 EP2 inh 9.5, Avidin bead fluor 6 and GSH bead fluor 26.
For CCCCCCn1c(SCC(C)C)nc2c1c(=O)[nH]c(=O)n2C the results were Efa HMGR inh -5.9, EP2 mod 67.2*, PGE2 EP2 inh 8.5, Avidin bead fluor 18, GSH bead fluor 11 and EP2 confirm inactive.
